In ChEMBL document CHEMBL4513216, “Probing the Open Global Health Chemical Diversity Library for Multistage-Active Starting Points for Next-Generation Antimalarials” (ACS Infect Dis, 2020):
The whole screen tested about 69,000 compounds, of which about 8,600 (12%) showed an effect of 50% or more. For the sample, strong results were picked, then their nearest neighbours and some compounds at random.

What follows are compounds tested on Plasmodium berghei (assay: Screen against P. berghei liver stage (PbLuc), transformed with Luciferase, at 10uM). Settings: tested at 10 uM.
Format: functional, HepG2

SMILES | INHIBITION [%]
C[C@H](NS(C)(=O)=O)C(=O)NCc1cc(-c2ccco2)n[nH]1 | 2.6
Cc1cc(NC(=O)C(C)Cn2cc(Br)cn2)no1 (configuration not stated) | 67.1
c1cc(N2CCC(CN3CCOCC3)CC2)c2sccc2n1 | 73.8
CCn1ccnc1CN1CCCN(C(=O)c2cccn2C)CC1 | 56.6
Cc1cccc(NC(=O)N2CCCn3cnc(CN4CCCC4)c3C2)c1 | 15.1
CCNc1ncc(C(=O)N(C)Cc2nc3ccccc3n2C)cn1 | 16.2
CN(CCC#N)C(=O)CN1CCCC1c1cccs1 (configuration not stated) | -85
CCCc1nc(C(=O)NCCN2CCC(c3ccccc3C)C2)cs1 (configuration not stated) | 85.1
CC(C)CNC(=O)CN(CC(=O)NCC(C)C)S(C)(=O)=O | 37.4
Cc1ccnc(NCC2(N(C)C)CCOCC2)n1 | -24
Cc1nc(COc2cccc(C#N)c2)no1 | 54.4
CCCc1nnc2sc(C3CCN(CCOC)CC3)nn12 | 31.2
Cc1ncccc1C(=O)N1CCC2(CCc3ccccc3C(=O)N2)C1 (configuration not stated) | 13.79
O=C1[C@H]2CN(c3ncccn3)C[C@H]2CN1CCN1CCCC1 | 19.5
CS(=O)(=O)NCC1(O)CCCN(C(=O)CCn2cc(Cl)cn2)CC1 (configuration not stated) | -28.7
Cc1nn(C)cc1CC(C#N)C(=O)Nc1cccc(O)c1 (configuration not stated) | 3.58
CCSCCn1cc(-c2nccs2)nn1 | -17.5
CN1CC(c2ccccc2)CC2(CCN(C(=O)c3ccccc3)CC2)C1 (configuration not stated) | 49.4
Cc1cc(C)n(-c2cncc(NCCNC(=O)c3cccnc3)n2)n1 | 31.9
CCN(CC)CCn1c(=O)oc2ccccc21 | -5.1
CN(C)c1ncc2c(n1)N(C)CCN(CC1CC1)C2=O | 21.9
Cc1[nH]c2c(C)cccc2c1CC(=O)N(C)CCN(C)C | 34.15

SMILES | INHIBITION [%]
O=C([C@H]1C[C@H]2OCC[C@H]2N(CC2CCOCC2)C1)N1CCCC1 | 76.3
O=C(NCc1ccc(Br)c(F)c1)Nc1cn[nH]c1 | 4.97
O=C(NCc1ccco1)[C@@H]1CCO[C@@H]2CCN(C3CCOCC3)C[C@H]21 | 11.3
Cc1cccc2[nH]c(C3CCCN3Cc3ccc(CO)o3)nc12 (configuration not stated) | -59.5
CNC(=O)CN1CCCC(Cc2ccccc2OC)C1 (configuration not stated) | 59
Cc1cncc(C(=O)N2C[C@H]3CCC[C@@]3(COc3ccccn3)C2)c1 | 24.5
Cc1ccccc1CN(CCN(C)C)Cc1ncc[nH]1 | 3.96
COc1cc(C2SCC(=O)Nc3ccsc32)cc(OC)c1O (configuration not stated) | 43.7
c1cncc(COCc2nnc3n2CCN(Cc2cccs2)C3)c1 | -8.94
CCn1ccnc1CN1CCN(CCCS(C)(=O)=O)CC1C (configuration not stated) | 8.31
Cc1cnc(N2CCC(c3ccncc3)CC2)nc1-c1ccnn1C | 68
Cc1nc2n(n1)CC(Nc1cc(C(F)(F)F)nc3ncnn13)CC2 (configuration not stated) | -29.2
Cc1ccc(CN(Cc2cccnc2)C2CC(C)(C)NC(C)(C)C2)s1 | 42.1
CCCn1cc(C(=O)NC(C)c2c(C)nn(CC)c2C)c(C)n1 (configuration not stated) | 43
COc1ccccc1CC(C)CC(=O)NS(=O)(=O)C(C)C (configuration not stated) | 9.57
COc1ccc(C)cc1NC(=O)C1CSc2ncc(C)c(=O)n2C1 (configuration not stated) | 5.36
O=C(Nc1nnc(C(F)F)s1)N[C@H](CCO)c1ccccc1 | 20.9
CCOC(=O)CCNC(=O)N1CCCC(CNC(=O)c2ccco2)C1 (configuration not stated) | 15.7
c1nc(COCC2CC2)c2n1CCCN(CC1CC1)C2 | 11.5
N#Cc1ccsc1NC(=O)CN1CCn2c(nnc2C2CC2)C1 | 23.4
CC(=O)c1ccc(C(=O)NCCCOC(C)c2ccccc2)s1 (configuration not stated) | 29.2
CCc1nc(NCCc2nc(C)c(C)s2)c2cnn(C)c2n1 | 27.6

SMILES | INHIBITION [%]
Cn1cc(C(=O)NC[C@@H]2OC[C@H]3CN(Cc4ccco4)CC[C@H]32)cn1 | -1.53
O=C1CC(c2ccc3c(c2)OCO3)c2cnn(C3CCCC3)c2N1 (configuration not stated) | 87.9
Cc1cc(C)nc(N2CCC(c3cccc(CCC(=O)O)n3)CC2)n1 | 4.13
O=C(Nc1ccccc1)C1CN(Cc2ccsc2)CC12CCOCC2 (configuration not stated) | -3.12
Cc1ccc(-n2nc3n(c2=O)CCN(C(=O)c2ccc(Cl)cc2)C3)cc1 | 15.9
NC(=O)CSc1ccccc1NC(=O)C1CCCCC1 | 21.1
CO[C@H]1CN(Cc2ccccc2F)C[C@@]12CCCO2 | 5.56
COCC1CN(Cc2cnn(C)c2)Cc2nn(C)cc21 (configuration not stated) | 25.2
CC(C)c1nccn1C1CCCN(C(=O)CCNS(C)(=O)=O)C1 (configuration not stated) | 36.1
Cc1nc(CN(C)C2CCCN(c3cccnn3)C2)no1 (configuration not stated) | -31.9
CCOc1nnc(CN(CC)CC(=O)Nc2c(F)cccc2F)s1 | 69.1
CC(C)C[C@H](N)C(=O)N1CC2(CCNCC2)c2cc(Cl)ccc21 | -28.2
CS(=O)(=O)N1CCCn2nc(CNc3ncccn3)cc2C1 | 34.9
CNC(=O)[C@H]1C[C@@H]2CN(S(=O)(=O)c3ccc(C)cc3)C[C@@H]2N1C | -10.3
O=C(NCc1cc(F)cc(Br)c1)C1(O)CCSCC1 | -26.2
CN(CCCNC(=O)c1ccccc1OCC(N)=O)CC(F)(F)F | -52.1
O=C(c1ccc(C2CCCO2)s1)N1CCN(c2ccccc2F)CC1 (configuration not stated) | 80.1
Cc1nccc(C(=O)N2CCOC(c3nc(C(C)C)n[nH]3)C2)n1 (configuration not stated) | -65.3
CCN1CCC2(C=C(C(=O)NC3CC3)c3ccccc32)CC1 | 12.4
COC(=O)CNC(=O)c1cn(-c2ccccn2)c(=O)c2ccccc12 | -21.4
CS(=O)(=O)c1ccccc1NCc1ccc(Cn2ccnc2)cc1 | 52
CC1CCN(CCNC(=O)C2CCN(C(=O)C3CC3)CC2)CC1 | -8.23

SMILES | INHIBITION [%]
CCOc1cc(CN(C)CC(C)(C)O)ccc1OC(F)F | -2.13
CC(C)CN1CCC2(C=C(C(=O)NC3CC3)c3ccccc32)CC1 | 27.2
O=C1CCC2(CCN(Cc3ncccn3)CC2)CN1CCCO | -33.5
Cc1ncccc1Oc1ncnc(N2CCCC(O)(CO)CC2)c1C (configuration not stated) | 36.7
COCCN1CCCC2(CCN(c3ncc(Cl)cc3Cl)C2)C1=O (configuration not stated) | -5.8
CCC1c2ccccc2CCN1CCCS(C)(=O)=O (configuration not stated) | 50.6
CC(C)c1cc(C(=O)NCCc2nc3c(s2)CCC3)n(C)n1 | 89.6
c1nc(N2CCCC(Cn3cncn3)C2)c2sccc2n1 (configuration not stated) | 85.4
CCCn1nc2c(cc1=O)CN(c1ncnc3ccsc13)CC2 | 91.9
CC(=O)NCC1CCN(c2cc(C(C)C)nc3ccnn23)CC1 | 59.4
NC(=O)N1CCc2cc(C(=O)O)c(-c3ccsc3)nc2CC1 | 74.8
CC(=O)N1CC[C@H]2OCC[C@@H](C(=O)NCc3ccco3)[C@@H]2C1 | 18.3
COCC[C@]1(O)CCN(CC(=O)NCc2ccccc2C)C[C@H]1C | 46.3
CCCc1nc(Nc2cccc(C(N)=O)c2)c2c(n1)c(C)nn2CC | -28.15
CN1CCN(C(=O)C2CCCN(c3cccnn3)C2)CC1 (configuration not stated) | 42.4
Cc1cccnc1CN1CCN(C(=O)c2ccn(C(C)(C)C)c2)CC1 | 45
COCC(=O)NCc1cc(=O)n2c(n1)CN(Cc1ccco1)CCC2 | 47.5
O=c1c(NCCc2ccc(O)cc2)c(NCc2ccncc2)c1=O | 32.1
Cn1ccnc1N1CCN(C(=O)Cc2ccccc2)CC1 | 34.2
Cc1nc2cc(=O)[nH]n2c(C)c1CC(=O)Nc1cnn(C)c1 | 15
CCn1cnnc1CNC(=O)c1ccc(Cl)cc1F | 36.2
O=C(NC1CC2(CCN(CCO)CC2)c2ccccc21)c1ccsc1 (configuration not stated) | 27.5

SMILES | INHIBITION [%]
CSCCC(C)(O)CNS(=O)(=O)Cc1cccc(C)c1 (configuration not stated) | 17
CN(C)c1ccc(CNC(=O)c2ccc(Cl)cc2F)cc1 | 14.2
Cc1ccc(N2CCCC(Nc3nn4cc(C)nc4s3)C2)nn1 (configuration not stated) | -17.7
COCCN1CCC2(CCCN(c3ncc(F)cn3)C2)C1 (configuration not stated) | 24.9
CCOC(=O)Cc1csc(NC(=O)c2cc3n(n2)CCCO3)n1 | -42.6
CSc1nccc(N2CCC(NCc3ccc4nsnc4c3)CC2)n1 | 76.9
Cc1ccc(S(=O)(=O)NCCCN2CCC(O)CC2)cc1Cl | 51.4
Cc1ccc(CN2CCc3nnc(CN4CCCC4=O)n3CC2)o1 | 3.81
CCN1CCCn2c(nc(CNC(=O)c3ccsc3)cc2=O)C1 | 58
COCCN1CCN(c2nc(O)cc(Cc3ccccc3F)n2)CC1 | 38.7
COCCn1c2c(ccc1=O)CCN(Cc1ccoc1)CC2 | 25.1
Fc1cccc(Cl)c1CNCc1ccccn1 | 10.7
Cc1cnn(CCCNC(=O)NCCS(=O)(=O)Nc2ccccc2)c1 | -4.4
Cc1ccc(CN(CCN(C)C)Cc2ccnn2C2CCCCO2)o1 (configuration not stated) | 15.5
F[C@@H]1CN(CC2CC2)C[C@@H]1OCc1nc2ccccc2o1 | -3.5
CCCn1nnnc1COC(=O)C1Cc2cc(Cl)ccc2O1 (configuration not stated) | 43.5
CCN1CC2(CC1=O)CN(C(=O)NC(C)C)CCN(S(C)(=O)=O)C2 (configuration not stated) | 21.6
Cc1cc(-c2cc(N)c(=O)n(CC(=O)NC3CCCCC3)n2)c(C)o1 | 13.835
O=C(NCC1(O)CCSC1)c1ccoc1 (configuration not stated) | 86.7
